The panel holds about 83,000 compounds, 20% with a hit somewhere; the sample as a whole holds those more often.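 Step 1: grow cells in 96-well plates. Step 2: add test compound at a single concentration. Step 3: incubate 48 h. Step 4: record percent growth.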 Active and inactive are the calls of the source. How the source made its calls: active means growth percent below 10; inactive means the rest.
tested on: DU-145 prostate; assay: NCI-60 one-dose screen, 48 h (100 = growth as untreated, 0 = no growth, -100 = all killed); conditions: 10 µM unless noted

Row | SMILES | growth
1 | O=C(CSc1nc2ccc([N+](=O)[O-])cc2[nH]1)Nc1ccc(F)c(Cl)c1 | 32.2% (inactive)
2 | Cc1cc(C)c(O)c(CNCCCCCCNCc2cc(C)cc(C)c2O)c1 | 7.45% (active)
3 | CS(=O)(=O)c1cccnn1 | 97.6% (inactive)
4 | Cc1ccc(S(=O)(=O)Nc2ccccc2)cc1N | 108% (inactive)
5 | Nc1cc(C(=O)O)[nH]c(=S)n1 | 106% (inactive)
6 | COc1ccc(-c2nc3ccccn3c2/C=C/C(=O)c2cc(OC)c(OC)c(OC)c2)cc1OC | 12.7% (inactive)
7 | O=C(Nc1cccc2cccnc12)c1cc(C(=O)c2ccc(Cl)cc2)n2ccc(-c3ccncc3)cc12 | 106% (inactive)
8 | Cc1cccc(C[C@H](NC(=O)Nc2ccc(C)cc2F)C(=O)N[C@@H]2C(=O)N3C[C@H](O)C[C@H]3C(=O)N3CCN(C)C[C@H]3C(=O)N[C@@H](C)C(=O)N3C[C@H](C)C[C@H]3C(=O)O[C@H]2C)c1 | 38.4% (inactive)
9 | O=C1COCCN1c1ccc(NCc2cn(Cc3cccc4ccccc34)c3ccccc23)cc1 | 98.7% (inactive)
10 | COc1ncnc2c(-c3ccccc3)cn(COCc3ccccc3)c12 | 86.6% (inactive)
11 | O=C1CN(Cc2ccc(C(=O)NO)cc2)C(=O)[C@@H](Cc2ccccc2)N1 | 111% (inactive)
12 | CC(C)C1=NOC(=O)C1=Cc1cn(-c2ccco2)nc1-c1ccccc1 | 94.6% (inactive)
13 | c1ccc(-c2nnc(-c3c[nH]c4ncccc34)s2)cc1 | 87.4% (inactive)
14 | COCCCNc1nc(NC(=O)c2cc(Br)cc(C(F)(F)F)c2)cc(-c2cccnc2)n1 | 100% (inactive)
15 | CCn1cc(-c2cc(-c3ccc(Cl)cc3)nc(N)n2)c(-c2ccc(Br)cc2)n1 | 99.4% (inactive)
16 | CCOC(CNC(=O)c1cccc([N+](=O)[O-])c1)OCC | 100% (inactive)
17 | Cc1cccc([N+](=O)[O-])c1I | 116% (inactive)
18 | CCOc1cc(NC(=O)c2ccccc2)c(OCC)cc1N | 110% (inactive)
19 | CN(C)CCOc1ccc(/C(=C(/CCCl)c2ccccc2)c2ccccc2)cc1 | 49.6% (inactive)

Row | SMILES | growth
20 | Nc1nc(N)c2c(n1)NC(c1ccc(F)cc1)C1CCc3ccccc3C1=N2 (stereo unspecified) | 62.1% (inactive)
21 | CNC(=O)c1cc(Oc2ccc3nc(NC(=O)c4ccc5ncccc5c4)sc3c2)ccn1 | 105% (inactive)
22 | CC1(C)CC[C@]23CC[C@]4(C)[C@H](CC[C@@H]5[C@@]6(C)C/C(=C/c7ccncc7)C(=O)C(C)(C)[C@@H]6CC[C@]54C)[C@H]2[C@H]1OC3=O | 80.5% [100 µM] (inactive)
23 | CC1=CC[C@@H]2C(C)(C)C(=O)CC[C@@]2(C)[C@@H]1COc1ccc2ccc(=O)oc2c1 | 88.3% (inactive)
24 | COc1ccc(/C=C/C=C\C(=O)c2ccc(-n3ccnc3)cc2)cc1 | 98% (inactive)
25 | CCc1cccc(Cl)c1 | 111% (inactive)
26 | Cc1ccc(S(=O)(=O)n2cc(C(=O)C(=O)N3CCCCC3)c3ccccc32)cc1 | 97.1% (inactive)
27 | Cn1cc(-c2noc(-c3cn(C)c4ncc(F)cc34)n2)c2cc(Cl)ccc21 | 80.3% (inactive)
28 | O=C(Nc1cccc2ccccc12)c1cc2ccccc2cc1O | 25.7% (inactive)
29 | C#C[C@]1(O)CC[C@H]2[C@@H]3CC=C4c5nc(Nc6ncccn6)sc5CC[C@]4(C)[C@H]3CC[C@@]21C | 61.1% (inactive)
30 | CC(=O)OC[C@]12CC[C@@H](C(=O)CBr)[C@@H]1[C@H]1CC[C@@H]3[C@@]4(C)CCCNC(C)(C)[C@@H]4CC[C@@]3(C)[C@]1(C)CC2 | -94.7% [100 µM] (active)
31 | O=S(=O)(c1ccc(N/N=C\c2ccccc2Cl)cc1)c1ccc(N/N=C/c2ccccc2Cl)cc1 | 92.1% (inactive)
32 | Nc1nc(Cl)c2ncn(Cc3cc4c(cc3I)OCO4)c2n1 | 52.8% (inactive)
33 | Cc1ccc2c(c1)/C(=N\N=C/c1cn(C(C)C)c3ccccc13)C(=O)N2 | 72.2% (inactive)
34 | O=C1CC(c2ccccc2)Cc2nc3ccc(Cl)cc3cc21 (stereo unspecified) | 0.185% (active)
35 | C=C(C)[C@@H]1CC[C@]2(C(N)=O)CC[C@]3(C)[C@H](CC[C@@H]4[C@@]5(C)CC[C@H](O)C(C)(C)[C@@H]5CC[C@]43C)[C@@H]12 | -33% [100 µM] (active)
36 | COc1ccc(-c2cc(-c3ccc(Cl)cc3)nc(SCCCCCCC(=O)NO)n2)cc1 | 24.6% (inactive)
37 | Cc1cc[n+](CCCCCCCCCC[n+]2ccc(C)cc2)cc1 | 93.7% (inactive)
38 | CCCSc1nc(N)nc2nc[nH]c12 | 119% (inactive)

tested on: K-562 leukemia; assay: as above; conditions: 10 µM unless noted

Row | SMILES | growth
39 | O=C(CSc1nc2ccc([N+](=O)[O-])cc2[nH]1)Nc1ccc(F)c(Cl)c1 | 11.9% (inactive)
40 | Cc1cc(C)c(O)c(CNCCCCCCNCc2cc(C)cc(C)c2O)c1 | -63% (active)
41 | CS(=O)(=O)c1cccnn1 | 84.3% (inactive)
42 | Cc1ccc(S(=O)(=O)Nc2ccccc2)cc1N | 78.3% (inactive)
43 | Nc1cc(C(=O)O)[nH]c(=S)n1 | 115% (inactive)
44 | COc1ccc(-c2nc3ccccn3c2/C=C/C(=O)c2cc(OC)c(OC)c(OC)c2)cc1OC | 14.6% (inactive)
45 | O=C(Nc1cccc2cccnc12)c1cc(C(=O)c2ccc(Cl)cc2)n2ccc(-c3ccncc3)cc12 | 113% (inactive)
46 | Cc1cccc(C[C@H](NC(=O)Nc2ccc(C)cc2F)C(=O)N[C@@H]2C(=O)N3C[C@H](O)C[C@H]3C(=O)N3CCN(C)C[C@H]3C(=O)N[C@@H](C)C(=O)N3C[C@H](C)C[C@H]3C(=O)O[C@H]2C)c1 | 23.1% (inactive)
47 | O=C1COCCN1c1ccc(NCc2cn(Cc3cccc4ccccc34)c3ccccc23)cc1 | 84.6% (inactive)
48 | COc1ncnc2c(-c3ccccc3)cn(COCc3ccccc3)c12 | 29.5% (inactive)
49 | O=C1CN(Cc2ccc(C(=O)NO)cc2)C(=O)[C@@H](Cc2ccccc2)N1 | 98% (inactive)
50 | CC(C)C1=NOC(=O)C1=Cc1cn(-c2ccco2)nc1-c1ccccc1 | 62.1% (inactive)
51 | c1ccc(-c2nnc(-c3c[nH]c4ncccc34)s2)cc1 | 83.9% (inactive)
52 | COCCCNc1nc(NC(=O)c2cc(Br)cc(C(F)(F)F)c2)cc(-c2cccnc2)n1 | 73.3% (inactive)
53 | CCn1cc(-c2cc(-c3ccc(Cl)cc3)nc(N)n2)c(-c2ccc(Br)cc2)n1 | 77.4% (inactive)
54 | CCOC(CNC(=O)c1cccc([N+](=O)[O-])c1)OCC | 94% (inactive)
55 | Cc1cccc([N+](=O)[O-])c1I | 141% (inactive)
56 | CCOc1cc(NC(=O)c2ccccc2)c(OCC)cc1N | 113% (inactive)
57 | CN(C)CCOc1ccc(/C(=C(/CCCl)c2ccccc2)c2ccccc2)cc1 | 1.34% (active)

Row | SMILES | growth
58 | Nc1nc(N)c2c(n1)NC(c1ccc(F)cc1)C1CCc3ccccc3C1=N2 (stereo unspecified) | 21.4% (inactive)
59 | CNC(=O)c1cc(Oc2ccc3nc(NC(=O)c4ccc5ncccc5c4)sc3c2)ccn1 | 93.7% (inactive)
60 | CC1(C)CC[C@]23CC[C@]4(C)[C@H](CC[C@@H]5[C@@]6(C)C/C(=C/c7ccncc7)C(=O)C(C)(C)[C@@H]6CC[C@]54C)[C@H]2[C@H]1OC3=O | 50.7% [100 µM] (inactive)
61 | CC1=CC[C@@H]2C(C)(C)C(=O)CC[C@@]2(C)[C@@H]1COc1ccc2ccc(=O)oc2c1 | 60.1% (inactive)
62 | COc1ccc(/C=C/C=C\C(=O)c2ccc(-n3ccnc3)cc2)cc1 | 66.2% (inactive)
63 | CCc1cccc(Cl)c1 | 114% (inactive)
64 | Cc1ccc(S(=O)(=O)n2cc(C(=O)C(=O)N3CCCCC3)c3ccccc32)cc1 | 69.9% (inactive)
65 | Cn1cc(-c2noc(-c3cn(C)c4ncc(F)cc34)n2)c2cc(Cl)ccc21 | 77.2% (inactive)
66 | O=C(Nc1cccc2ccccc12)c1cc2ccccc2cc1O | 14.7% (inactive)
67 | C#C[C@]1(O)CC[C@H]2[C@@H]3CC=C4c5nc(Nc6ncccn6)sc5CC[C@]4(C)[C@H]3CC[C@@]21C | 33.8% (inactive)
68 | CC(=O)OC[C@]12CC[C@@H](C(=O)CBr)[C@@H]1[C@H]1CC[C@@H]3[C@@]4(C)CCCNC(C)(C)[C@@H]4CC[C@@]3(C)[C@]1(C)CC2 | 5.86% [100 µM] (active)
69 | O=S(=O)(c1ccc(N/N=C\c2ccccc2Cl)cc1)c1ccc(N/N=C/c2ccccc2Cl)cc1 | 86.1% (inactive)
70 | Nc1nc(Cl)c2ncn(Cc3cc4c(cc3I)OCO4)c2n1 | 15.9% (inactive)
71 | Cc1ccc2c(c1)/C(=N\N=C/c1cn(C(C)C)c3ccccc13)C(=O)N2 | 22.1% (inactive)
72 | O=C1CC(c2ccccc2)Cc2nc3ccc(Cl)cc3cc21 (stereo unspecified) | 6.83% (active)
73 | C=C(C)[C@@H]1CC[C@]2(C(N)=O)CC[C@]3(C)[C@H](CC[C@@H]4[C@@]5(C)CC[C@H](O)C(C)(C)[C@@H]5CC[C@]43C)[C@@H]12 | 4.57% [100 µM] (active)
74 | COc1ccc(-c2cc(-c3ccc(Cl)cc3)nc(SCCCCCCC(=O)NO)n2)cc1 | 20.1% (inactive)
75 | Cc1cc[n+](CCCCCCCCCC[n+]2ccc(C)cc2)cc1 | 79.8% (inactive)
76 | CCCSc1nc(N)nc2nc[nH]c12 | 90.5% (inactive)
